# Screen size: about 66,000 compounds; about 960 (1.5%) showed an effect of 50% or more. Many of the other results were omitted from the sample, so strong results are more common in it than they were.
# System: Trypanosoma brucei
# Assay: Trypanosoma brucei 72 hour study
# Type: functional, organism-based
# Parameters: scale not given: in the data most compounds retested in dose-response had high values
structure (smiles),measurement,setting,value
O=C(CN1CCCC(c2ccn[nH]2)C1)Nc1nc2c(s1)CCC2 (stereo unspecified),Percent Effect,"30.3 µM, […]",99.68%
Cc1cc(C2CCCN(CCCS(=O)(=O)c3ccccc3)C2)n[nH]1 (stereo unspecified),Percent Effect,"30 µM, 30.03 µM",-28.48%
Cc1cc(C2CCCN(CC(=O)N3CCc4ccccc43)C2)n[nH]1 (stereo unspecified),Percent Effect,"30 µM, 30.03 µM",-0.2301%
Cc1cc(C2CCCN(CCS(=O)(=O)c3ccccc3)C2)n[nH]1 (stereo unspecified),Percent Effect,"30.3 µM, […]",-11.09%
same,Percent Effect,"10 mM, 10 mM as filed; unlikely as a test dose",-44.58%
Cc1nnc(NC(=O)CN2CCCC(c3ccn[nH]3)C2)s1 (stereo unspecified),Percent Effect,"30.3 µM, […]",-16.15%
Cc1cc(C2CCCN(CCNS(=O)(=O)c3ccccc3)C2)n[nH]1 (stereo unspecified),Percent Effect,"30.3 µM, […]",50.6%
same,Percent Effect,"10 mM, 10 mM as filed; unlikely as a test dose",-10.85%
Cc1cc(C2CCCN(CC(=O)Nc3nc4c(s3)CCC4)C2)n[nH]1 (stereo unspecified),Percent Effect,"30.3 µM, […]",99.45%
Cc1cc(C2CCCN(CC(=O)N3CCCc4ccccc43)C2)n[nH]1 (stereo unspecified),Percent Effect,"30 µM, 30.03 µM",1.182%
O=C(O)c1cccc(CN2CCCC(c3ccn[nH]3)C2)c1 (stereo unspecified),Percent Effect,"30.3 µM, […]",-0.7278%
O=C(CN1CCCC(c2ccn[nH]2)C1)Nc1nncs1 (stereo unspecified),Percent Effect,"30.3 µM, […]",7.116%
O=C(CN1CCCC(c2ccn[nH]2)C1)Nc1nc2c(s1)CCCC2 (stereo unspecified),Percent Effect,"30.3 µM, […]",99.87%
O=C(CN1CCCC(c2ccn[nH]2)C1)N1CCCc2ccccc21 (stereo unspecified),Percent Effect,"30 µM, 30.03 µM",-60.51%
CC(C)N1CCC2(CCNCC2)C1=O.Cl,Percent Effect,"30.3 µM, […]",-13.71%
Cc1cccc(CN2C(=O)CCC23CCN(c2ncc(F)cn2)CC3)n1.O=C(O)C(F)(F)F,Percent Effect,"30.3 µM, […]",6.517%
O=C(Nc1cnccn1)[C@H]1CO[C@H]2CCN(c3ncc(F)cn3)C[C@H]2C1.O=C(O)C(F)(F)F,Percent Effect,"30.3 µM, […]",-3.537%
Cc1cccc(CN2C(=O)CCC23CCN(c2ccccn2)CC3)n1.O=C(O)C(F)(F)F.O=C(O)C(F)(F)F,Percent Effect,"30.3 µM, […]",-36.28%
COc1ccccc1C(=O)NCCC(=O)Nc1c(C)nn(C)c1C,Percent Effect,"30 µM, 30.03 µM",-36.41%
CCC(C)C(=O)Nc1ccc2oc(=O)n(CCN(C)C)c2c1 (stereo unspecified),Percent Effect,"30 µM, 30.03 µM",-15.08%
Cc1cn2c(n1)C(CNCC1=Cc3cc(Cl)ccc3OC1)CCC2 (stereo unspecified),Percent Effect,"30.3 µM, […]",99.66%
Cc1cn2c(n1)C(CNCc1ccc(C)s1)CCC2 (stereo unspecified),Percent Effect,"30.3 µM, […]",-3.779%
Cc1cn2c(n1)C(CNCC1=Cc3ccccc3OC1)CCC2 (stereo unspecified),Percent Effect,"30.3 µM, […]",49.61%
O=C(Cc1cccc(F)c1)N1CCc2ncnc(NC3CCC3)c2CC1,Percent Effect,"30.3 µM, […]",-72.72%
CN(C)C(=O)N1CCC2(CC1)CCN(c1ncccn1)C2.O=C(O)C(F)(F)F,Percent Effect,"30.3 µM, […]",-41.17%
Cc1ncsc1-c1nnc(C2CCN(Cc3ccc(Cl)cc3)CC2)o1,Percent Effect,"30.3 µM, […]",0.5336%
Cc1ncsc1-c1nnc(C2CCN(Cc3ccc(F)cc3)CC2)o1,Percent Effect,"30.3 µM, […]",-21.24%
Cc1ccsc1-c1nnc(C2CCN(Cc3ccc(F)cc3)CC2)o1,Percent Effect,"30.3 µM, […]",56.66%
CN(C)C(=O)COCc1cncc2c1CCN(C1CCOCC1)C2.O=C(O)C(F)(F)F.O=C(O)C(F)(F)F,Percent Effect,"30.3 µM, […]",-55.36%
O=C1CC(c2cccc(Cl)c2)c2snc(C(=O)O)c2N1 (stereo unspecified),Percent Effect,"30.3 µM, […]",-31.06%
Cc1ccccc1C(=O)Nc1ccc(OC2CCN(C)CC2)cc1,Percent Effect,"30 µM, 30.03 µM",-8.393%
COc1ccccc1C(=O)Nc1ccc(OC2CCN(C)CC2)cc1,Percent Effect,"30 µM, 30.03 µM",-32.85%
CN1CCC(Oc2ccc(NC(=O)c3ccccc3Br)cc2)CC1,Percent Effect,"30 µM, 30.03 µM",65.56%
Cl.O=C(NCC1CCCO1)c1cc(-c2ccncc2)c2cnccc2n1 (stereo unspecified),Percent Effect,"30.3 µM, […]",-19.01%
CC1=Nc2c(c(=O)[nH]n2C(C)C)C(c2ccc3ncccc3c2)S1 (stereo unspecified),Percent Effect,"30 µM, 30.03 µM",-30.02%
CC(Cn1cccn1)NCc1nc(-c2cccc(Cl)c2)no1 (stereo unspecified),Percent Effect,"30 µM, 30.03 µM",53.11%
CC(Cn1cccn1)NCc1nc(-c2cccnc2)no1 (stereo unspecified),Percent Effect,"30 µM, 30.03 µM",5.913%
CC(Cn1cccn1)NCc1nc(-c2ccc3c(c2)OCO3)no1 (stereo unspecified),Percent Effect,"30.3 µM, […]",-4.603%
CCn1ccnc1C1CCCN(C(=O)c2sc(C)nc2C)C1 (stereo unspecified),Percent Effect,"30 µM, 30.03 µM",-29.7%
Cc1cc(C)nc(N2CCCC(c3nccn3CCCN(C)C)C2)c1 (stereo unspecified),Percent Effect,"30 µM, 30.03 µM",-17.07%
Cc1nc(N)sc1C(=O)N1CCCC(c2nccn2CCCN(C)C)C1 (stereo unspecified),Percent Effect,"30 µM, 30.03 µM",50.48%
N#CCc1cccc(C(=O)N2CCN(CC(O)c3ccccc3)CC2)c1 (stereo unspecified),Percent Effect,"30.3 µM, […]",6.868%
same,Percent Effect,"10 mM, 10 mM as filed; unlikely as a test dose",-3.185%
Cc1noc(C)c1CNCC1CCN(CC(O)c2ccccc2)CC1 (stereo unspecified),Percent Effect,"30 µM, 30.03 µM",39.8%
Cc1ncccc1CNCC1CCN(CC(O)c2ccccc2)CC1 (stereo unspecified),Percent Effect,"30 µM, 30.03 µM",36.2%
OC(CN1CCC(CNCc2ccccn2)CC1)c1ccccc1 (stereo unspecified),Percent Effect,10 µM,-26.34%
same,Percent Effect,"30.3 µM, […]",32.19%
CCn1ccnc1CNCC1CCN(CC(O)c2ccccc2)CC1 (stereo unspecified),Percent Effect,"30 µM, 30.03 µM",95.36%
CCn1ccnc1CN1CCN(CC(O)c2ccccc2)CC1 (stereo unspecified),Percent Effect,"30 µM, 30.03 µM",-18.29%
Cc1ccc(CNCC2CCN(CC(O)c3ccccc3)CC2)o1 (stereo unspecified),Percent Effect,10 µM,51.2%
same,Percent Effect,"30.3 µM, […]",70.09%
CN(C)CCOC[C@H]1CC[C@H]2[C@H](CCN2C(=O)c2ccoc2)O1.O=C(O)C(F)(F)F,Percent Effect,"30 µM, 30.03 µM",21.89%
Cc1cnn(CC2CCCN2C(=O)c2cn(C)c3ccccc23)c1 (stereo unspecified),Percent Effect,10 µM,-33.63%
Cc1ccc(-c2cc(CNc3ncnc4c3CCNCC4)no2)cc1,Percent Effect,"30 µM, 30.03 µM",31.3%
CSc1ccc(CN(C)Cc2noc(C(C)(C)C)n2)cc1,Percent Effect,"30 µM, 30.03 µM",-12.59%
Cc1ccc2c(n1)N(CCn1cccn1)CCN(CC1CC1)C2.O=C(O)C(F)(F)F.O=C(O)C(F)(F)F,Percent Effect,"30.3 µM, […]",-30.39%
CS(=O)(=O)N1CCC(CNC(=O)C2CCCC2)CC1,Percent Effect,"30 µM, 30.03 µM",-35.01%
Cc1cc(C)c(C#N)c(N2CCC3(CCCN(CCO)C3=O)C2)n1 (stereo unspecified),Percent Effect,"30 µM, 30.03 µM",-17.57%
Cc1cc(N2CCC3(CCCN(CCO)C3=O)C2)nc(C)c1C#N (stereo unspecified),Percent Effect,"30 µM, 30.03 µM",-51.69%
COCCN1CCCC2(CCN(c3cc(C)c(C#N)c(C)n3)C2)C1=O (stereo unspecified),Percent Effect,"30 µM, 30.03 µM",50.02%
Cn1cccc1C(=O)N1CCC2(CCN(C(=O)c3cccnc3)C2)CC1.O=C(O)C(F)(F)F,Percent Effect,"30.3 µM, […]",-55.95%
CC1c2ncc(CNC(=O)C3CC3)n2CCN1Cc1ccncc1.O=C(O)C(F)(F)F.O=C(O)C(F)(F)F (stereo unspecified),Percent Effect,"30.3 µM, […]",-14.67%
C[C@@H]1C(=O)NC[C@H]2CN(CCc3ccccc3)C[C@H]21.O=C(O)C(F)(F)F,Percent Effect,"30.3 µM, […]",-1.404%
CCc1nc(CN(C(C)=O)C2CCN(CCc3ccccc3)C2)no1 (stereo unspecified),Percent Effect,10 µM,-54.25%
CCc1nc(CN(C(C)=O)C2CCN(CCc3ccccn3)C2)no1 (stereo unspecified),Percent Effect,10 µM,65.29%
CCc1nc(CN(C)C2CCN(CCc3ccccn3)C2)no1 (stereo unspecified),Percent Effect,"30 µM, 30.03 µM",3.156%
